The values below come from PubChem BioAssay.

Structures are written as SMILES. Calls of active or inactive are those of the source.

The test system of experiment [1] is Human papillomavirus type 1a protein E7 (residues 44-93). The experiment can be described thus: small molecules binding HPV E7 44-93 – biochemical, small-molecule microarray, residues 44-93, 635 nm fluorescence, primary screen (AID 1108).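 Further: E7 fragment applied at 1 µg/mL in TBST for 1 h at 4 C; score combines spot fluorescence with its signal to noise ratio.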 The conditions noted are these: fluorescence 635 nm, higher = more signal.
Experiment [2] can be described thus: hepatitis C replication reporter changes, two-sided – Huh7 cells, luciferase reporter, HCV replication inhibitor project, primary screen (AID 1109).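 Further: huh7 hepatoma cells harbouring a luciferase neomycin HCV replicon reporter; luciferase luminescence as measure of HCV replicon replication; test concentration not given here.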 The conditions noted are these: Huh7 HCV replicon luciferase reporter, 48 h; higher = more signal.
For experiment [3], the target named is Left-right determination factor 2 (Homo sapiens) (UniProt O00292). The experiment can be described thus: small molecules binding LEFTY2 protein – biochemical, small-molecule microarray, 635 nm fluorescence scan, primary screen (AID 1110). The note with it: higher = more signal.
Chain of Left-right determination factor 2 (Homo sapiens) (O00292 whole entry, looked up): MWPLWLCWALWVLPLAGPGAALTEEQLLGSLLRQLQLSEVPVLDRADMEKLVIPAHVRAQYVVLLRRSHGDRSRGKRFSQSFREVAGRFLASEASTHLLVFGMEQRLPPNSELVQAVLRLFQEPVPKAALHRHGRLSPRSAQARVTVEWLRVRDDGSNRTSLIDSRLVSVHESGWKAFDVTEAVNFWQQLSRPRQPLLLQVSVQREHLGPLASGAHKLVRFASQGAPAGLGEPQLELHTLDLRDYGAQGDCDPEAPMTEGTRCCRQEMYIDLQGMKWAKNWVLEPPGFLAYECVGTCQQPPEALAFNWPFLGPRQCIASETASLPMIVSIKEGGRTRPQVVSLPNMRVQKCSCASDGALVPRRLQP
Experiment [4] addresses Calmodulin-1 (Homo sapiens) (UniProt P0DP23). The experiment can be described thus: small molecules binding calmodulin-1 with EGTA – biochemical, small-molecule microarray, Cy5-labelled CALM1, profiling panel (AID 1111).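 Further: labelled calmodulin applied in Tris saline Tween buffer holding calcium plus EGTA and DTT.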 The note with it: Cy5-CALM1 binding fluorescence, higher = more signal.
Experiment [5] has the same target. Put plainly: small molecules binding Ca-loaded calmodulin-1 – biochemical, small-molecule microarray, Cy5-labelled CALM1, plus calcium, artefact control for SMM control-protein annotation, profiling panel (AID 1112).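 Further: score merges spot fluorescence with signal to noise from triplicate slides.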 The note with it: Cy5-CALM1 binding fluorescence, higher = more signal.
Experiment [6] is described as follows: probe aWnt5a binding to arrayed compounds – biochemical, biotinylated probe, 635/667 nm fluorescence, primary screen (AID 1113).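 Further: score merges 667 nm fluorescence intensity with signal-to-noise per printed feature.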 The note with it: small-molecule microarray, higher = more signal.
Experiment [7] in a line: probe aShh binding to arrayed compounds – biochemical, biotinylated probe, 635/667 nm fluorescence, primary screen (AID 1114).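 Further: probe is biotin-labelled aShh protein from a stem cell growth factor screen; measures binding of labelled protein to compounds printed on the slide; score merges feature fluorescence at 667 nm with signal-to-noise.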 The conditions noted are these: small-molecule microarray, higher = more signal.
Experiment [8] can be described thus: probe aNog binding to arrayed compounds – biochemical, biotinylated probe, 635/667 nm fluorescence, primary screen (AID 1115).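 Further: probe is biotinylated aNog protein used at 0.15 µg/mL for 1 h at 4 C; z-score combines 667 nm fluorescence of each spot with its signal to noise.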 The note with it: small-molecule microarray, higher = more signal.
In experiment [9] the target is Torsin-1A-interacting protein 1 (Homo sapiens) (UniProt Q5JTV8). The experiment can be described thus: compound microarray binding of lysate hLAP1 – cell lysate, small-molecule microarray, COS7 lysate, 635/667 nm fluorescence, primary screen (AID 1116). The note with it: 635 nm fluorescence, higher = more signal.
Chain of Torsin-1A-interacting protein 1 (Homo sapiens) (Q5JTV8 whole entry, looked up): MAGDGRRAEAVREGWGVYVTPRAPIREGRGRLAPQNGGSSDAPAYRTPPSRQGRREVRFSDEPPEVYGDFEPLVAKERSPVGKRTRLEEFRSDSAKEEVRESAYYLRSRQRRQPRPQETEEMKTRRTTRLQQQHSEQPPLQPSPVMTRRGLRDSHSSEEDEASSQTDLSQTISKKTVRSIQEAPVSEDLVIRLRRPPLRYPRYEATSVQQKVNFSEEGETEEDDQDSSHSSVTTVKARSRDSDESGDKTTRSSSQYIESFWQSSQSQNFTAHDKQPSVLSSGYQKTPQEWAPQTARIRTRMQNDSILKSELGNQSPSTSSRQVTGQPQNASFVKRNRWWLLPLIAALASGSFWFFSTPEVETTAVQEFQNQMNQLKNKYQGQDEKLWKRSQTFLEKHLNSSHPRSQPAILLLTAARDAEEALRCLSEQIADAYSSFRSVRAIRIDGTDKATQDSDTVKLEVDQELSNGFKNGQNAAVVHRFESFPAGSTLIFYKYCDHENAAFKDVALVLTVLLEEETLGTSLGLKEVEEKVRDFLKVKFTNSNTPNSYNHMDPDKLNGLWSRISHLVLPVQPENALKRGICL
The target of experiment [10] is Alpha-bungarotoxin (Bungarus multicinctus) (UniProt P60615). Put plainly: compounds binding labelled alpha-BTX control protein – biochemical, small-molecule microarray, Alexa647 label, 635/667 nm fluorescence, artefact control for SMM control protein annotation, profiling panel (AID 1117). The note with it: alpha-BTX-A647 binding fluorescence, higher = more signal.
Chain of Alpha-bungarotoxin (Bungarus multicinctus) (P60615 whole entry, looked up): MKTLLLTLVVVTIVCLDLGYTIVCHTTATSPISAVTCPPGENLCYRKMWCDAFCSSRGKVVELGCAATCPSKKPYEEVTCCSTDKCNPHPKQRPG
In the next experiment the target is Albumin (Bos taurus) (UniProt P02769). Put plainly: compounds binding labelled BSA control protein – biochemical, small-molecule microarray, Alexa647 label, 635/667 nm fluorescence, artefact control for SMM control protein annotation, profiling panel (AID 1118).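 Further: score merges 667 nm emission intensity and signal-to-noise per printed compound spot.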 The note with it: BSA-A647 binding, fluorescence 635 nm, higher = more signal.
Chain of Albumin (Bos taurus) (P02769 whole entry, looked up): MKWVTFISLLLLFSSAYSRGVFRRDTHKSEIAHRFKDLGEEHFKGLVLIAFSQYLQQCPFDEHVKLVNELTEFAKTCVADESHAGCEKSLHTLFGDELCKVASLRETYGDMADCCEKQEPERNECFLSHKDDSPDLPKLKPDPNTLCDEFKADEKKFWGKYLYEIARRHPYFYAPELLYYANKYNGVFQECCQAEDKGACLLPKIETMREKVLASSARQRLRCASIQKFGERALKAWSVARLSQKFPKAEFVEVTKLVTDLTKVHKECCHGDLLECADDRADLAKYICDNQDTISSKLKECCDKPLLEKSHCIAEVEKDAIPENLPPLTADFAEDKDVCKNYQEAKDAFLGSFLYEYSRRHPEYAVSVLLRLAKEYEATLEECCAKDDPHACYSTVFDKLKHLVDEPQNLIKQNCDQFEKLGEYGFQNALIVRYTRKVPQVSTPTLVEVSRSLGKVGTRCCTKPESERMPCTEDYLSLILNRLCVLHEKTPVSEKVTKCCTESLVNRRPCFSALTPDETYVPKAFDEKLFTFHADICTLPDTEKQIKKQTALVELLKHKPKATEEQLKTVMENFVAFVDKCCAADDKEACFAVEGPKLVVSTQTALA
A short description of experiment [11]: probe aXIP binding to arrayed compounds – biochemical, NeuroSMM set, 635/667 nm fluorescence, primary screen (AID 1119).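 Further: probe is the protein aXip251-270 applied at 1 µg/mL to compound-printed slides; binding of probe to printed compounds measured as 667 nm fluorescence plus signal to noise.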 The conditions noted are these: small-molecule microarray, higher = more signal, called active from +8 up or from −8 down.
A short description of experiment [12]: probe aNOTCH3 binding on compound microarray – biochemical, small-molecule microarray, 635/667 nm fluorescence, primary screen (AID 1120).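 Further: probe is a biotin-tagged antibody raised against NOTCH3 rather than NOTCH3 protein; score merges spot fluorescence near 667 nm with spot signal to noise.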 The conditions noted are these: higher = more signal.
The nature of experiment [13]: probe aNOTCH2 binding on compound microarray – biochemical, small-molecule microarray, 635/667 nm fluorescence, primary screen (AID 1121).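 Further: score merges feature fluorescence read at 667 nm with its signal to noise.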 The note with it: higher = more signal.
In experiment [14] the target is Carbonic anhydrase 2 (Homo sapiens) (UniProt P00918). The experiment can be described thus: compounds binding carbonic anhydrase 2 – biochemical, small-molecule microarray, Alexa647-labelled CAII, profiling panel (AID 1122). The note with it: CAII-A647 binding fluorescence, higher = more signal.
The nature of experiment [15]: COS7 lysate on small-molecule microarray, probe aHis, 635 nm (AID 1123).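 Further: z-score combines 667nm fluorescence intensity with signal-to-noise per printed compound spot.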 The note with it: COS7 cell lysate, fluorescence, higher = more signal.
The nature of experiment [16]: probe aLAP1 signal on lysate-treated microarray – cell lysate, small-molecule microarray, COS7 lysate, primary screen (AID 1124).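 Further: lysate comes from COS7 cells expressing LAP1 and is applied at 0.3 µg/mL; score merges spot fluorescence near 667 nm with signal-to-noise over triplicate slides.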 The conditions noted are these: probe aLAP1, fluorescence, higher = more signal.
A further experiment relates to Sam68 (KHDRBS1). Put plainly: compounds binding KHDRBS1 protein – biochemical, small-molecule microarray, 635 nm fluorescence, primary screen (AID 1125).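 Further: score merges 667 nm channel intensity with signal to noise over triplicate slides.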 The conditions noted are these: higher = more signal.
Experiment [17] relates to Chordin-like protein 2 (CHRDL2). The experiment can be described thus: compounds binding chordin-like 2 – biochemical, small-molecule microarray, 635 nm fluorescence, primary screen (AID 1126).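 Further: printed compound slides probed with Chrdl2 protein at 4 µg/mL for 1 h at 4 C; score merges 667 nm emission intensity with signal to noise over three replicate slides.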 The note with it: fluorescence 635 nm, higher = more signal.
Experiment [18] deals with Concanavalin-A (Canavalia ensiformis) (UniProt P02866). The experiment can be described thus: compounds binding concanavalin A lectin – biochemical, small-molecule microarray, Alexa647 label, 635 nm, artefact control for SMM control protein annotation, primary screen (AID 1127).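 Further: z combines 667 nm emission intensity with signal-to-noise across three replicate slides.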 The note with it: ConA-A647 binding fluorescence, higher = more signal.
Chain of Concanavalin-A (Canavalia ensiformis) (P02866 whole entry, looked up): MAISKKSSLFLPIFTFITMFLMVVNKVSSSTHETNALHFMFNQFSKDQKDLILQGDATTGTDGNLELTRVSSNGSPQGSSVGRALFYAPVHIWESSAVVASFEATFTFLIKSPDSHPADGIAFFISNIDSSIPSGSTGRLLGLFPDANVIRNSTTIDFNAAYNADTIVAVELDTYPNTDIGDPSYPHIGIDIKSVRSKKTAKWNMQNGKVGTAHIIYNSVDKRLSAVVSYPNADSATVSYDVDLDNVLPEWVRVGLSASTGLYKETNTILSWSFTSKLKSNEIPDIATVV

For `CC(C)=NO[C@@H](C)c1cn([C@H](CO)Cc2ccccc2)nn1`, the composite z-score was 0.833 in [1]; 0.802 in experiment [3]; -0.03 in experiment [4]; -0.408 in [5]; 0.0044 in experiment [6]; -0.0794 in experiment [7]. The composite z-score in [8] was -0.35; in experiment [9] it was 0.541; in [10], 0.392; with Albumin (Bos taurus) it was 0.015; in [12], 0.145; in experiment [13] it was -0.0375. Also, the composite z-score in experiment [14] was found to be 0.138; in [15] it was 0.398; in experiment [16], 0.224; with Sam68 (KHDRBS1), 0.863; in [17] it was 0.655; in experiment [18], 0.65. Besides, in experiment [2], the z-score turned out to be 1.13. Besides, the composite Z-score in experiment [11] is 0.374 (inactive).

Consider `COc1ccc(O[C@H]2C=C[C@@H](c3ccccc3)O[C@@H]2COC(=O)CCC(C)=NOC[C@@H](O)COCc2ccco2)cc1`, for which the composite z-score was -0.82 in experiment [1]; -4.63 in [3]; -2.11 in [4]; -2.04 in experiment [5]; -0.449 in experiment [6]; -0.267 in experiment [7]. Moreover, the composite z-score in [8] is -0.715; in experiment [9] it was -2.94; in [10] it was -1.65; with Albumin (Bos taurus), 0.214; in experiment [12], -0.919; in experiment [13], -0.271. Besides, the composite z-score in experiment [14] was -0.888; in experiment [15], -1.8; in experiment [16] it was -0.875; in the experiment on Sam68 (KHDRBS1), -0.875; in experiment [17] it was -3.04; in experiment [18], -2.57. Besides, the z-score in experiment [2] was -0.681. Also, the composite Z-score in [11] is -0.22 (inactive).

For `COc1ccc(OC[C@H]2CN3[C@@H](CC[C@@H](C)[C@@H]3c3ccc(Br)cc3)C(=O)O2)cc1`, the composite z-score in experiment [1] is 0.191; in experiment [3], 0.579; in experiment [4], -0.146; in experiment [5], -0.855; in experiment [6], -0.176; in experiment [7], -0.221. Also, the composite z-score was 0.0121 in experiment [8]; 0.5 in experiment [9]; 0.641 in experiment [10]; 0.197 in the experiment with Albumin (Bos taurus); -0.25 in experiment [12]; -0.13 in experiment [13]. Besides, the composite z-score in experiment [14] was -0.657; in experiment [15] it was -0.239; in [16], 0.254; in the experiment with Sam68 (KHDRBS1), 0.592; in experiment [17], 0.464; in [18], 0.297. In addition, in [2], the z-score was -0.757. Moreover, the composite Z-score in experiment [11] was 0.281 (inactive).

Turning to `O=C(NN=C1C[C@@H](O)[C@@H](O)[C@@H]2[C@@H]3C(=O)N(c4ccc(F)cc4F)C(=O)[C@@H]3CC[C@H]12)OCc1ccccc1`, the composite z-score in experiment [1] is 1.35; in [3], 0.446; in experiment [4], 0.463; in experiment [5] it was -0.235; in [6], -0.12; in [7] it was -0.0192. Also, the composite z-score in experiment [8] is -0.406; in experiment [9], 0.747; in experiment [10], 0.555; in the experiment with Albumin (Bos taurus), 0.87; in [12], 0.11; in experiment [13], -0.0958. The composite z-score in [14] was 0.477; in experiment [15] it was 0.98; in experiment [16], -0.27; with Sam68 (KHDRBS1), 0.959; in experiment [17] it was 0.161; in experiment [18], 0.411. The z-score in experiment [2] is -0.642. Besides, in experiment [11], the composite Z-score was -0.525 (inactive).

For the compound `C[C@H]1CC[C@H]2C(=O)O[C@H](CO)CN2[C@@H]1c1ccc(Br)cc1`, the composite z-score in experiment [1] was 0.33; in experiment [3], 0.217; in experiment [4] it was -0.25; in experiment [5], -0.445; in experiment [6] it was -0.213; in [7], -0.276. Moreover, the composite z-score was -0.234 in experiment [8]; -0.138 in [9]; 0.126 in experiment [10]; 0.167 with Albumin (Bos taurus); 0.0081 in [12]; -0.124 in [13]. The composite z-score in experiment [14] was -0.11; in [15] it was -0.0346; in experiment [16], 0.0438; with Sam68 (KHDRBS1), 0.424; in experiment [17], 0.229; in experiment [18], -0.453. The same compound yielded a z-score in [2] of -0.0002. Further, the composite Z-score in experiment [11] is 0.436 (inactive).

On to `CC=CC1=C(CO)[C@H](O)[C@H]2O[C@H]2[C@@H]1O`, for which the composite z-score in [1] was -0.342; in experiment [3], 1.06; in experiment [4], -0.849; in experiment [5], -1.1; in experiment [6], -0.0236; in experiment [7] it was -0.282. Moreover, the composite z-score in experiment [8] is -0.244; in [9], -0.193; in experiment [10], 0.495; with Albumin (Bos taurus) it was -0.0712; in [12] it was 0.213; in experiment [13], -0.141. Moreover, the composite z-score was 0.17 in [14]; -0.394 in experiment [15]; -0.599 in experiment [16]; 0.269 with Sam68 (KHDRBS1); 0.753 in [17]; 0.0361 in [18]. For the same compound, the z-score in experiment [2] amounted to 0.382. Besides, the composite Z-score in experiment [11] is 0.0296 (inactive).
